A short description of assay [1]: antimalarial activity against Dd2 strain (AID 2302;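 active = growth inhibition above 50% at the single 2 µM test dose, taken to imply half-maximal potency below 2 µM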;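 note: 0% = DMSO untreated growth and 100% = chloroquine plus artemisinin killed control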). To be noted: P. falciparum Dd2 in RBCs, LDH growth readout, 72 h; at 2 µM; stronger effect = higher value.
The nature of assay [2]: HepG2 cytotoxicity, primary screen, cytotoxicity control for P. falciparum antimalarial project, cell-based, ATP luminescence (AID 2303;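 active = inhibition above 50%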;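 note: 0% = DMSO wells and 100% = digitonin-killed cells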). The settings on record: HepG2 viability, 24-48 h, at 10 µM, stronger effect = higher value.
The target of assay [3] is L-lactate dehydrogenase (Plasmodium falciparum (isolate CDC / Honduras)) (UniProt Q27743). Nature of the assay: PfLDH activity inhibition – cell lysate, 3D7 strain, counter-screen for P. falciparum growth inhibition project (AID 2304).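 Note: 0% = vehicle and 100% = reference inhibitor.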 The settings on record: P. falciparum 3D7 crude extract, LDH APAD/NBT absorbance; at 2 µM; stronger effect = higher value. In general terms: Counterscreens check selectivity or assay interference.
L-lactate dehydrogenase (Plasmodium falciparum (isolate CDC / Honduras)), sequence (Q27743 whole entry, looked up): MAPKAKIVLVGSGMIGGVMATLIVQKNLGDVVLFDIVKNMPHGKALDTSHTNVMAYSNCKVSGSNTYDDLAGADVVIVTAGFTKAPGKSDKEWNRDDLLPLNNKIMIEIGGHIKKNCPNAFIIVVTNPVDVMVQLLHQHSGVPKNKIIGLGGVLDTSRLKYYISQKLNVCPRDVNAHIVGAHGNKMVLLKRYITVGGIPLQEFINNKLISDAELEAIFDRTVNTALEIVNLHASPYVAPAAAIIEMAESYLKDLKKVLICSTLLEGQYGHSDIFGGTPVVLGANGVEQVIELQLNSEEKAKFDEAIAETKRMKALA

A short description of assay [4]: inhibition of 3D7 malaria parasite growth – strain 3D7 (AID 2306).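 Note: 0% = DMSO wells and 100% = chloroquine plus artemisinin control wells.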 To be noted: P. falciparum 3D7 erythrocytic growth, LDH absorbance, 72 h; at 2 µM; stronger effect = higher value.
Assay [5] deals with Calcium-dependent protein kinase 1 (Plasmodium falciparum (isolate 3D7)) (UniProt P62344). Nature of the assay: PfCDPK1 kinase inhibitors, biochemical, TCAMS library (AID 1159585; cut-off not given, nearly all actives have IC50 up to about 0.98 µM;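 note: inhibitors leave more ATP so luminescence rises with inhibition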). The settings on record: recombinant PfCDPK1, Kinase-Glo ATP depletion luminescence. In general terms: In Kinase-Glo more light means more ATP remaining.
Calcium-dependent protein kinase 1 (Plasmodium falciparum (isolate 3D7)), sequence (P62344 whole entry, looked up): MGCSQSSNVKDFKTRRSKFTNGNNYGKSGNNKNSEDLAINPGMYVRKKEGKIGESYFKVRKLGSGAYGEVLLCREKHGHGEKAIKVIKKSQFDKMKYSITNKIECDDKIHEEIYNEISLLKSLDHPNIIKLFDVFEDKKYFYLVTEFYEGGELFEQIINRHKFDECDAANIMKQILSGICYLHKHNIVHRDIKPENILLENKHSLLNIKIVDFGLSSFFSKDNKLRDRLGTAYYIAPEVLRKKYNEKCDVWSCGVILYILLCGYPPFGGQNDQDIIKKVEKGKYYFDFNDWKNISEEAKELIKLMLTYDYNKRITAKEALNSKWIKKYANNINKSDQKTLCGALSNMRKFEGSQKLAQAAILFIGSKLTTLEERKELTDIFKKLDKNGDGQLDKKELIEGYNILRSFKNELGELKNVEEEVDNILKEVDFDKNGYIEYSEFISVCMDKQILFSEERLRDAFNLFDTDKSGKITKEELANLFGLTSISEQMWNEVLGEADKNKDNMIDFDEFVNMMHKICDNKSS
Assay [6] addresses Plasmodium falciparum protein kinase 6 (PK6, PF3D7_1337100) (UniProt Q8IDW1). Nature of the assay: PfPK6 kinase inhibitors, biochemical, TCAMS library (AID 1159586). To be noted: recombinant PfPK6, Kinase-Glo ATP depletion luminescence.
Assay [7] addresses Protein kinase 7 (PK7), Plasmodium falciparum 3D7 (PF3D7_0213400) (UniProt Q7YTF7). Nature of the assay: inhibition of Plasmodium PK7 catalytic activity – biochemical, TCAMS antimalarial set, Kinase-Glo luminescence (AID 1159587). To be noted: recombinant PfPK7, Kinase-Glo ATP depletion luminescence.
For assay [8], the target named is Calcium-dependent protein kinase 4 (Plasmodium falciparum (isolate 3D7)) (UniProt Q8IBS5). Nature of the assay: PfCDPK4 kinase inhibitors, biochemical, TCAMS library (AID 1159588; cut-off not given, nearly all actives have IC50 up to about 0.91 µM). To be noted: recombinant PfCDPK4, Kinase-Glo ATP depletion luminescence.
Calcium-dependent protein kinase 4 (Plasmodium falciparum (isolate 3D7)), sequence (Q8IBS5 whole entry, looked up): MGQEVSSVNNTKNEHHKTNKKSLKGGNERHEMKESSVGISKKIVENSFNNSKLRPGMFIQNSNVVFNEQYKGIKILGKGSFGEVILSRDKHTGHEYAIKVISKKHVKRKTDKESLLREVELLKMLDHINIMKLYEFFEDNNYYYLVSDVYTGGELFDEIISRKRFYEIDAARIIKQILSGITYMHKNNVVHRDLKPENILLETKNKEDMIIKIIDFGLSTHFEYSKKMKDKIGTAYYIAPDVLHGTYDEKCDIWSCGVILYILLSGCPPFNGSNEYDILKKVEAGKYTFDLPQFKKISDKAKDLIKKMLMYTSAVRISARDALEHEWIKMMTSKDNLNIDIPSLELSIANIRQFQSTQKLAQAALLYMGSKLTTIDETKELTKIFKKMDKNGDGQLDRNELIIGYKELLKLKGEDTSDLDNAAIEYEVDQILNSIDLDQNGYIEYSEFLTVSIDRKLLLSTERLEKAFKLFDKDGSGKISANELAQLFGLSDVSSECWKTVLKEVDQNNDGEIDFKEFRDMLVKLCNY

For 21 compounds, growth inhibition, inhibition and outcome results are on record in PubChem BioAssay.

The inhibition is the change of the read-out against control, counted positive when it falls.

Values without a mark were called inactive. For part of these data: Results with a measured potency or affinity are listed apart. The source made the active and inactive calls. Unless noted, the rule behind the calls is not given here.

Protein kinase 7 (PK7), Plasmodium falciparum 3D7 (PF3D7_0213400), sequence (Q7YTF7 1-343): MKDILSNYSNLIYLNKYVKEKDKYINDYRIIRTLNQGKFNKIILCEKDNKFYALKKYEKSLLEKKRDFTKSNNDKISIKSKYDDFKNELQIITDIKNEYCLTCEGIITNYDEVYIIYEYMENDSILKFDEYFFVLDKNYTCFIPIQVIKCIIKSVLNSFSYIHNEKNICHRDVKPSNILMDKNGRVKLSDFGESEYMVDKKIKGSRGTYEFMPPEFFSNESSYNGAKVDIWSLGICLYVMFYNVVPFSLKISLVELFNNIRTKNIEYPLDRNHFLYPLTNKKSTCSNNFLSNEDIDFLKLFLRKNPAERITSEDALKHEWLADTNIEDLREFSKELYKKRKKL
Plasmodium falciparum protein kinase 6 (PK6, PF3D7_1337100), sequence (Q8IDW1 1-305): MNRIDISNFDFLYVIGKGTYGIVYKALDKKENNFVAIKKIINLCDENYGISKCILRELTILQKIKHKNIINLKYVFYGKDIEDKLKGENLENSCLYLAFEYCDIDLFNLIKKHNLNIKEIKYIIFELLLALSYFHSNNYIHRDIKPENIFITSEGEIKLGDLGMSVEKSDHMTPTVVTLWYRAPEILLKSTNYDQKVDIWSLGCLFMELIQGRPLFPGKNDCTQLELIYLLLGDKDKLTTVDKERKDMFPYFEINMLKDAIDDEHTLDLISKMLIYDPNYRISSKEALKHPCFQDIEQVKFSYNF

For the compound `COc1c(C2CCN(CCCCNC(=O)c3ccc(-c4ccc(Cl)cc4)c(OCC(N)=O)c3)CC2)ccc2c1CCCC2`, the growth inhibition in assay [1] is 11%; in assay [4] it was 97% (active). In addition, the figures for the inhibition in assay [2] and in assay [3] were 43% and 3%, respectively. The result in assay [5], in assay [6], in assay [7] and in assay [8] was inactive.
For `CC[C@H](N=C(Nc1ccc(C#N)cc1O)Nc1cccc(Cl)c1Cl)c1ccccc1`, the growth inhibition is 71% (active) in assay [1] and 91% (active) in assay [4]. Moreover, the inhibition in assay [2] was -2%; in assay [3], -1%. Moreover, the outcome in assay [5], in assay [6], in assay [7] and in assay [8] was inactive.
For `COc1cccc(CCNCCCCCCNCCc2ccc(Cl)cc2)c1`, the growth inhibition is 3% in assay [1] and 100% (active) in assay [4]. For the same compound, the inhibition in assay [2] is 32%; in assay [3] it was -1%. Besides, the outcome in assay [5], in assay [6], in assay [7] and in assay [8] was inactive.
`COc1ccc(CNCCc2cccs2)cc1-c1ccc(S(=O)(=O)NCCN2CCCC2)s1`: the growth inhibition was 21% in assay [1] and 99% (active) in assay [4]. The inhibition in assay [2] is 41%; in assay [3], 2%. Further, the outcome in assay [5], in assay [6], in assay [7] and in assay [8] was inactive.
Consider `NS(=O)(=O)c1ccc(CNC(=O)c2cnc3c(O)cccc3c2Nc2cccc(NC(=O)c3ccc(Cl)c(Cl)c3)c2)cc1`, for which the results for the growth inhibition in assay [1] and in assay [4] were 35% and 97% (active), respectively. Also, the inhibition is 56% (active) in assay [2] and -1% in assay [3]. The result in assay [5], in assay [6], in assay [7] and in assay [8] was inactive.
Consider `CCc1cn2c3c(cc(C(=O)N[C@@H](Cc4ccccc4)[C@H](O)CNC(C)(C)c4cccc(OC)c4)cc13)N(C)S(=O)(=O)C2`, for which the growth inhibition in assay [1] was 99% (active); in assay [4], 98% (active). Also, the inhibition in assay [2] is 27%; in assay [3], -5%. In addition, the result in assay [5], in assay [6], in assay [7] and in assay [8] was inactive.
`O=C(Cc1ccccc1)NC(c1ccc(Cl)cc1)c1ccc2cccnc2c1O` (stereo not drawn): the growth inhibition in assay [1] was 64% (active); in assay [4], 93% (active). For the same compound, the figures for the inhibition in assay [2] and in assay [3] were 50% (active) and -2%, respectively. Moreover, the result in assay [5], in assay [6], in assay [7] and in assay [8] was inactive.
Take `Cc1c(C)n(C2CCCCC2)c2ncnc(OC3CCN(CC(=O)N4CCCC4)CC3)c12`: the values for the growth inhibition in assay [1] and in assay [4] were 59% (active) and 95% (active), respectively. Besides, the inhibition in assay [2] is 31%; in assay [3] it was -4%. Further, the result in assay [5], in assay [6], in assay [7] and in assay [8] was inactive.
As to `O=C1COC2(CN1CC1CCN(Cc3ccc(O)c(Cl)c3)C1)c1ccccc1-c1ccccc12` (stereo not drawn), the growth inhibition is 50% (active) in assay [1] and 93% (active) in assay [4]. The inhibition is 6% in assay [2] and 1% in assay [3]. The result in assay [5], in assay [6], in assay [7] and in assay [8] was inactive.
Regarding `CC(O)CNc1nc2ccccc2n1CC(=O)Nc1cccc(C(=O)Nc2cccc(C(F)(F)F)c2)c1` (stereo not drawn), the values for the growth inhibition in assay [1] and in assay [4] were 95% (active) and 99% (active), respectively. In addition, the inhibition was 2% in assay [2] and 0% in assay [3]. Further, the result in assay [5], in assay [6], in assay [7] and in assay [8] was inactive.
On to `CCNc1cc(C(=O)N[C@@H](Cc2ccccc2)[C@H](O)CNC2C3CC4CC(C3)CC2C4)cc(N2CCCCS2(=O)=O)c1` (stereo partly drawn), for which the growth inhibition in assay [1] was 96% (active); in assay [4] it was 97% (active). The inhibition in assay [2] is -2%; in assay [3], 6%. In addition, the outcome in assay [5], in assay [6], in assay [7] and in assay [8] was inactive.
In the case of `Cc1nc(N)nc(N)c1C#CC1CCCC1`, the growth inhibition was 2% in assay [1] and 96% (active) in assay [4]. In addition, the values for the inhibition in assay [2] and in assay [3] were 68% (active) and 4%, respectively. The outcome in assay [5], in assay [6], in assay [7] and in assay [8] was inactive.
Consider `c1ccc2c(C3CCN(CCCCOc4ccc5c(c4)CCN(CC4CC4)CC5)CC3)c[nH]c2c1`, for which the growth inhibition in assay [1] was 97% (active); in assay [4], 99% (active). The inhibition in assay [2] was 74% (active); in assay [3], -8%. The outcome in assay [5], in assay [6], in assay [7] and in assay [8] was inactive.
Consider `Cc1ccccc1CCNC(=O)c1cnc(N2CCN(c3ccncc3)CC2)c(Cl)c1`, for which the values for the growth inhibition in assay [1] and in assay [4] were 95% (active) and 100% (active), respectively. Besides, the inhibition is 36% in assay [2] and -2% in assay [3]. Moreover, the result in assay [5], in assay [6], in assay [7] and in assay [8] was inactive.
As to `CCCc1cc(NCC)nc(Nc2ccc(C)cc2)n1`, the values for the growth inhibition in assay [1] and in assay [4] were 16% and 95% (active), respectively. For the same compound, the values for the inhibition in assay [2] and in assay [3] were 22% and -1%, respectively. The result in assay [5], in assay [6], in assay [7] and in assay [8] was inactive.
Turning to `Cc1nc2nc(N)nc(N)c2c(C)c1Cc1ccc(C(N)=O)cc1`, the growth inhibition in assay [1] was -3%; in assay [4], 97% (active). Also, the inhibition in assay [2] is 55% (active); in assay [3], 3%. Further, the result in assay [5], in assay [6], in assay [7] and in assay [8] was inactive.
On to `Cc1nc2c(Nc3nc(-c4ccncc4)cs3)ncnc2n1-c1ccccc1Cl`, for which the growth inhibition was 96% (active) in assay [1] and 97% (active) in assay [4]. The inhibition in assay [2] is 14%; in assay [3] it was 0%. In addition, the outcome in assay [5], in assay [6], in assay [7] and in assay [8] was inactive.
`Cc1c(Cn2ncc(N3CCC(N)CC3)c(Cl)c2=O)cccc1NC(=O)Nc1ccc(-c2ccccc2)cc1`: the growth inhibition was 43% in assay [1] and 97% (active) in assay [4]. Besides, the inhibition in assay [2] is 19%; in assay [3], -1%. The result in assay [5], in assay [6], in assay [7] and in assay [8] was inactive.
Consider `COc1cc(NC(=O)c2ccc(-c3ccc(C(C)=O)cc3)s2)ccc1OCCN1CCCC1`, for which the growth inhibition is 63% (active) in assay [1] and 100% (active) in assay [4]. The inhibition in assay [2] is 31%; in assay [3], 3%. Moreover, the result in assay [5], in assay [6], in assay [7] and in assay [8] was inactive.
As for `O=C(C=Cc1cccs1)N(CCCn1ccnc1)c1nc2ccc(F)cc2s1`, the growth inhibition was 28% in assay [1] and 98% (active) in assay [4]. The inhibition in assay [2] and in assay [3] was -1% each time. The result in assay [5], in assay [6], in assay [7] and in assay [8] was inactive.
Regarding `Fc1ccc2nccc(NN=CC=Cc3ccccc3)c2c1`, the values for the growth inhibition in assay [1] and in assay [4] were 77% (active) and 96% (active), respectively. For the same compound, the inhibition in assay [2] is 29%; in assay [3], -2%. Further, the outcome in assay [5], in assay [6], in assay [7] and in assay [8] was inactive.
